From PubChem BioAssay AID651567 (National Center for Advancing Translational Sciences (NCATS), 2012)
Hit rate of the full screen: of about 1,200 compounds, about 10 (0.8%) were called active. Roughly 4% stayed inconclusive and do not appear here. Calls follow the shape of the dose curve; as a rule, active = well fitted inhibition curve with a large enough effect; inconclusive = small, poorly fitted or top-dose-only effect; inactive = no such curve, though single readings can be large or run the other way. The list comes from a sample in which actives are over-represented; it also holds similar structures and randomly drawn compounds. Where a call stands in place of a potency, no number is given.

Experiment: qHTS Assay to Find Inhibitors of Chronic Active B-Cell Receptor Signaling: Hit Validation in OCI-Ly3 Assay
Details: OCI-Ly3 IkB-luciferase reporter, Chroma-Glo luminescence, 4 h; series mostly up to 46.1 µM
Description: Diffuse large B-cell lymphoma (DLBCL) is the most common category of non-Hodgkin lymphoma, with ~20,000 new cases per year in the United States. DLBCL should be regarded as a collection of different neoplasms. Microarray gene expression analysis has defined two principal types of DLBCL, named for their similarity to normal B cell stages or activation states: a germinal center B-cell (GCB) type, and an activated B-cell (ABC) type. In ABC-DLBCL, a constitutive high-level activity of the NF-kappaB family of transcription factors has been observed (1) and NF-kappaB target genes are more highly expressed in ABC primary tumors than in GCB tumors. Functional studies have shown a constitutive high-level activity of the IkappaB (inhibitor of kappa-B) kinase (IKK) complex. […] Further analysis of DLBCL primary tumors for NF-kappaB target gene expression imply that although CARD11 is required for constitutive IKK activity in all ABC-DLBCL lines, mutations in CARD11 may be the root cause of IKK activation only in lines or tumors with such mutations. In other words, CARD11 mutations may explain NF-kappaB activation in only 10% of ABC-DLBCL cases. […] This process has been termed 'chronic active BCR signaling' (CABS). The goal of this screen is to find small-molecule inhibitors of the CABS pathway found in ABC-DLBCL lines using a cell-based assay that measures IkappaBalpa stability, which has already been extensively validated in the OCI-Ly3 line (PubChem AID:445; REF: 4). […] Hits from the primary screen were tested in this selectivity secondary assay. NIH Molecular Libraries Probe Production Network [MLPCN] NIH Chemical Genomics Center [NCGC] MLPCN Grant: R03 DA031086 PI Name: Dr. R. Eric Davis
Cells were seeded in 1536-well plates at 5000 cells/3ul in IMDM medium containing 0.5% FBS, w/o phenol red, L-glutamine, 25 mM HEPES, 3 mg/ml sodium bicarbonate. After centrifugation for 1 min. at 1000 rpm, 23 nl of compounds or DMSO were delivered to each well using a pin tool. Then 1ul 80ng/ml doxycycline was dispensed into white solid 1536-well plates and the plates were incubated at 37C/5% C02 in a cell incubator for 4 hrs. Then 4 ul Chroma-Glo luminescent substrate mix (Promega) was added to each well. The plate was incubated at R.T. for 10-15 min. The plates were measured on a ViewLux plate reader for green luminescence (540/20 nm filter) and red luminescence (618/8 nm filter). The green and red luminescent signals were corrected for red and green luminescence filter overlap using previously determined filter calibration constants (determined using the procedure outlined in the Promega Technical Manual). The %Activity was determined from the ratio of corrected green/red luminescent values. Green luminescent and ratio %Activity was determined by normalizing to the difference in signal between basal cells (0% Activity) and cells incubated with 10 uM of the proteasome inhibitor MG-132 (100% Activity). Red luminescent %Activity was normalized to the difference between red luminesence in basal cells (0%Activity) and zero luminescence (-100% Activity). Concentration-response curves were fitted to the signals arising from the green luminescence (I-kappa-B-alpha-luciferase fusion; IkB-luc) and the red luminescence (unfused luciferase; luc) as well as the calculated ratio. The concentration-effect curves were then classified based on curve quality (r2), response magnitude and degree of measured activity. Compounds were then categorized based on their concentration-response curves for all three datasets (Ikb-luc, luc and ratio).
Potency is read from the fitted curve at half-maximal effect.

Q: Which Potency does the source give for COCCN(Cc1cc2cc(C)cc(C)c2nc1Cl)C(=O)Nc1ccccc1 here?
A: inactive

Q: Which Potency does the source give for COc1cc2c(cc1OC)-c1cc(NC3CCCCC3)nc(=O)n1CC2 here?
A: inactive

Q: For COc1cc(Cc2nccc3cc(OC)c(OC)cc23)c(NC(C)=O)cc1OC, which Potency is on record?
A: inactive

Q: For CCCc1oc2ccc(NS(=O)(=O)c3ccc(OC)cc3)cc2c1C(=O)OCC, which Potency is on record?
A: inactive

Q: For COc1ccccc1NC(=O)Cn1nnc(C(=O)NCc2cccs2)c1N, which Potency is on record?
A: inactive

Q: For CCCNS(=O)(=O)c1cccc(C(=O)OCc2cc(=O)oc3cc(OC)ccc23)c1, which Potency is on record?
A: inactive

Q: For CCN1C(=O)c2cccc3c(NC(=O)c4ccc(OC)c(OC)c4)ccc1c23, which Potency is on record?
A: inactive

Q: Which Potency does the source give for COc1cc2c(cc1OC)C(c1ccc(OC)c(OC)c1OC)CC(=O)N2 (centres undefined) here?
A: inactive

Q: For CC(/C=N/NC(=O)c1cc(-c2ccc(Cl)cc2)nc2ccccc12)=C\c1ccco1, which Potency is on record?
A: inactive

Q: With O=C(CNC(=O)c1ccco1)N=Nc1c(O)n(CCc2ccccc2)c2ccccc12 as the compound, how does the Potency read?
A: inactive

Q: For COc1ccc(C(=O)/C=C/c2ccc(O)cc2)c2c1CC(O)C(C)(C)O2 (centres undefined), which Potency is on record?
A: inactive

Q: Which Potency does the source give for COCCn1nnnc1C(C(C)C)N(Cc1ccccc1)Cc1cc2cc(OC)ccc2[nH]c1=O (centres undefined) here?
A: inactive

Q: For O=C(/C=C/c1cccc(Cl)c1)c1nc2ccccc2[nH]1, which Potency is on record?
A: inactive

Q: For Cc1ccccc1Nc1c(N)c(=O)oc2ccccc12, which Potency is on record?
A: inactive

Q: With ClCc1nc2ccccc2c2ccccc12 as the compound, how does the Potency read?
A: 13 µM (active)

Q: With COc1ccc2c(c1)sc1nc(-c3ccccc3)cn12 as the compound, how does the Potency read?
A: inactive

Q: For Cc1ccc(O)c(N=Nc2nccs2)c1, which Potency is on record?
A: 16.4 µM (active)

Q: For S=c1nc2ccccc2c2nc(-c3ccccc3Br)[nH]n12, which Potency is on record?
A: inactive

Q: With CNC(=O)c1cccc(NC(=O)C(C)c2ccc3cc(OC)ccc3c2)c1 (centres undefined) as the compound, how does the Potency read?
A: inactive

Q: With CCOc1cc(/C=C(/C#N)C(=O)Nc2ccc(O)cc2)cc(Br)c1O as the compound, how does the Potency read?
A: inactive

Q: For CCCCC[C@H](O)/C=C/[C@@H]1[C@@H](C/C=C\CCCC(=O)O)[C@H]2CO[C@@H]1C2, which Potency is on record?
A: inactive

Q: Which Potency does the source give for Cc1ccc2nc(NC(=O)c3ccccn3)sc2c1 here?
A: inactive

Q: For COc1ccc(C(=O)c2ccc(N(C)C)cc2)c2ccccc12, which Potency is on record?
A: inactive

Q: For CCOc1ccc(N(CC(=O)Nc2ccccc2OC)S(=O)(=O)c2ccccc2)cc1, which Potency is on record?
A: inactive

Q: For Cc1cccc(N(C)S(=O)(=O)c2ccc(-c3cnc(C4CC4)o3)cc2)c1, which Potency is on record?
A: inactive

Q: With CCOC(=O)c1ccc(NC(=O)Nc2ccon2)cc1 as the compound, how does the Potency read?
A: inactive

Q: With Fc1cccc2sc(Nc3nnc(-c4ccccc4)o3)nc12 as the compound, how does the Potency read?
A: inactive

Q: Which Potency does the source give for C=CCNc1ncnc2c1ncn2C1OC(CO)C(O)C1O (centres undefined) here?
A: inactive

Q: Which Potency does the source give for CCOc1c(OC)cccc1C1CC(=O)Nc2cc(OC)c(OC)cc21 (centres undefined) here?
A: inactive

Q: With O=C1N/C(=C/c2ccc(N3CCOCC3)o2)C(=O)N1c1cccc(Cl)c1 as the compound, how does the Potency read?
A: inactive

Q: For CCOc1ccc(C(=O)c2cc([N+](=O)[O-])ccc2N2CCOCC2)cc1, which Potency is on record?
A: inactive

Q: Which Potency does the source give for COc1cc(/C=C/c2ccc3cccc(O)c3n2)cc(OC)c1OC here?
A: inactive

Q: With CCN(CC)c1ccc(-c2nn3c(-c4n[nH]c5c4CCC5)nnc3s2)cc1 as the compound, how does the Potency read?
A: inactive

Q: Which Potency does the source give for CCCCOc1ccc(Br)cc1/C(C)=N/NC1=NCCN1 here?
A: inactive

Q: Which Potency does the source give for Cc1cc(Cl)n2c(nc3ccccc32)c1C#N here?
A: inactive

Q: For O=C(c1ccc(Cl)cc1)c1cc([N+](=O)[O-])ccc1N1CCOCC1, which Potency is on record?
A: inactive

Q: Which Potency does the source give for COc1cc(OC)cc(C(=O)NCC(=O)N2CC=C(c3ccccc3)CC2)c1 here?
A: inactive

Q: For Cc1onc(-c2ccccc2)c1-c1nc2cc(Cl)ccc2c(=O)o1, which Potency is on record?
A: inactive

Q: Which Potency does the source give for O=C(Nc1ccc(N2CCN(C(=O)c3ccc(Cl)cc3)CC2)cc1)c1ccc([N+](=O)[O-])o1 here?
A: 16.4 µM (active)

Q: For COc1ccc(-c2noc(CSc3nc(N)c(-c4ccccc4)c(=O)[nH]3)n2)cc1, which Potency is on record?
A: inactive

Q: For COC(=O)C1C(O)=C(C=Nc2cccc3ccccc23)C(=O)CC1(C)C (centres undefined), which Potency is on record?
A: inactive

Q: Which Potency does the source give for O=C(/C=C/c1ccc(O)cc1)c1ccc(O)cc1O here?
A: 16.4 µM (active)

Q: For CCOc1cc(C(=O)N/N=C/C(Br)=C/c2ccccc2)cc(OCC)c1OCC, which Potency is on record?
A: inactive

Q: Which Potency does the source give for Cc1ccc2c(c1)C(=O)C(=O)N2CCOc1ccccc1 here?
A: inactive

Q: Which Potency does the source give for Cc1cc(Cl)n2c(nc3cc(F)c(F)cc32)c1C#N here?
A: inactive

Q: With O=C(COc1ccc(C(=O)c2ccc(F)cc2)cc1)NCc1ccc(F)cc1 as the compound, how does the Potency read?
A: inactive

Q: With Cc1ccc(Nc2nc(-c3c(C)nc4ccccn34)cs2)cc1 as the compound, how does the Potency read?
A: inactive

Q: With CCc1nc2ccccc2c(C(=O)OCc2nc3ccccc3c(=O)[nH]2)c1C as the compound, how does the Potency read?
A: inactive

Q: For Cc1cc(C)c2nc3sc(C(=O)N4CCOCC4)c(N)c3cc2c1, which Potency is on record?
A: inactive

Q: For C#CCOc1ccc(C2C3=C(COC3=O)Nc3cc4c(cc32)OCO4)cc1OC (centres undefined), which Potency is on record?
A: inactive

Q: For Cc1noc(C)c1COc1ccc(CC(=O)NCc2ccccc2)cc1, which Potency is on record?
A: inactive

Q: For COc1cc(OC)c(OC)cc1/C=C1\CCC/C(=C\c2cc(OC)c(OC)cc2OC)C1=O, which Potency is on record?
A: inactive

Q: With CSc1nc(SCC(=O)NCc2ccco2)c2c3c(sc2n1)COC(C)(C)C3 as the compound, how does the Potency read?
A: inactive

Q: Which Potency does the source give for Cc1ccc(NS(=O)(=O)c2cc(-c3n[nH]c(=O)c4ccccc34)ccc2C)cc1 here?
A: inactive

Q: For C/C(Cl)=C\Cn1c(O)c(N=NC(N)=S)c2cc(Br)ccc21, which Potency is on record?
A: inactive

Q: For COc1c(Br)cc(Br)cc1/C=N/NC(=O)c1cccnc1, which Potency is on record?
A: inactive

Q: For O=C(/C=C/c1ccccc1)c1ccc(NC2=NCCCS2)cc1, which Potency is on record?
A: inactive

Q: Which Potency does the source give for S=c1nc2ccccc2c2nc(-c3ccccc3)[nH]n12 here?
A: inactive

Q: For COc1ccc(-c2noc(CSc3nc(N)c(-c4ccccc4)c(=O)[nH]3)n2)cc1OC, which Potency is on record?
A: inactive

Q: With COc1ccc(C(=O)/C=C/c2ccc(OC)c(Cn3nnc4ccccc43)c2)cc1 as the compound, how does the Potency read?
A: 16.4 µM (active)

Q: Which Potency does the source give for Cc1noc(C)c1CSc1nc2[nH]ncc2c(=O)n1-c1ccccc1 here?
A: inactive

Q: With COc1ccccc1-n1cnc2cc(NCc3cccs3)ccc21 as the compound, how does the Potency read?
A: inactive

Q: Which Potency does the source give for Cc1ccc(Nc2nc(-c3c(C)nc4ncccn34)cs2)cc1 here?
A: inactive

Q: For CC(Oc1ccc(Br)cc1)c1nc2c3ccccc3nc(=S)n2[nH]1 (centres undefined), which Potency is on record?
A: inactive

Q: Which Potency does the source give for CCN(CC)S(=O)(=O)c1ccc2c(c1)c(=O)c(C(=O)NCCc1ccc(OC)c(OC)c1)cn2C here?
A: inactive

Q: For COC(=O)[C@@H]1[C@@H](C#N)C2(c3ccccc3-c3ccccc32)N(c2ccc(Cl)cc2)N1C#N, which Potency is on record?
A: inactive

Q: With O=C(N/N=C/c1cccs1)c1cc(-c2ccncc2)nc2ccccc12 as the compound, how does the Potency read?
A: inactive

Q: For CC1=CC(C)(C)N(S(=O)(=O)c2ccc(C)cc2)c2ccccc21, which Potency is on record?
A: inactive

Q: With CCCCC[C@H](O)/C=C/[C@@H]1[C@@H](C/C=C\CCCC(=O)O)[C@@H](O)C[C@H]1O as the compound, how does the Potency read?
A: inactive

Q: With CC(=O)Nc1cc(N=Cc2ccc(O)cc2O)c(Cl)cc1Cl as the compound, how does the Potency read?
A: 14.6 µM (active)

Q: For O=C(O)c1ccc(CSc2nnc(-c3ccco3)o2)cc1, which Potency is on record?
A: inactive

Q: For COc1cc(/C=C/c2ccc3cccc(O)c3n2)cc(Br)c1OC, which Potency is on record?
A: 10.3 µM (active)

Q: For COc1ccccc1-c1cc(C(=O)NCCc2ccccc2)no1, which Potency is on record?
A: inactive

Q: With COC(=O)c1cc(C(=O)N2CCN(c3cccc(Cl)c3)CC2)cc([N+](=O)[O-])c1 as the compound, how does the Potency read?
A: inactive

Q: For CNc1nc(-c2ccc(OC)cc2)c(-c2ccc(OC)cc2)s1, which Potency is on record?
A: inactive

Q: For OC[C@H]1O[C@@H](n2cnc3c(NC4CCCC4)nc(Cl)nc32)[C@H](O)[C@@H]1O, which Potency is on record?
A: inactive

Q: Which Potency does the source give for COC(=O)c1ccc(C)c(NS(=O)(=O)c2ccc3c(c2)OCCO3)c1 here?
A: inactive

Q: With CC1C(=O)N2CCCc3cc(NC(=O)c4ccccc4Br)cc1c32 (centres undefined) as the compound, how does the Potency read?
A: inactive

Q: Which Potency does the source give for C=CCn1c(SCC(=O)NCCO)nc2sc(C)c(C)c2c1=O here?
A: inactive
